Screens as filed in PubChem BioAssay.
PKM2 act: increases activity of human pyruvate kinase M2. AID 1631. purified PKM2, Kinase-Glo ATP luminescence, activation; response scale: 0% is enzyme alone, no compound. P14618. hit rate 0.34% among 260,000. Potency, µM (titrated, usually from 57.5 µM), inactives show at the highest dose activation, actives largely listed as activators; note: potency is the fitted concentration of half-maximal effect; nearly all actives have a fitted effect of over 55% in size
Target sequence (P14618 whole entry, looked up): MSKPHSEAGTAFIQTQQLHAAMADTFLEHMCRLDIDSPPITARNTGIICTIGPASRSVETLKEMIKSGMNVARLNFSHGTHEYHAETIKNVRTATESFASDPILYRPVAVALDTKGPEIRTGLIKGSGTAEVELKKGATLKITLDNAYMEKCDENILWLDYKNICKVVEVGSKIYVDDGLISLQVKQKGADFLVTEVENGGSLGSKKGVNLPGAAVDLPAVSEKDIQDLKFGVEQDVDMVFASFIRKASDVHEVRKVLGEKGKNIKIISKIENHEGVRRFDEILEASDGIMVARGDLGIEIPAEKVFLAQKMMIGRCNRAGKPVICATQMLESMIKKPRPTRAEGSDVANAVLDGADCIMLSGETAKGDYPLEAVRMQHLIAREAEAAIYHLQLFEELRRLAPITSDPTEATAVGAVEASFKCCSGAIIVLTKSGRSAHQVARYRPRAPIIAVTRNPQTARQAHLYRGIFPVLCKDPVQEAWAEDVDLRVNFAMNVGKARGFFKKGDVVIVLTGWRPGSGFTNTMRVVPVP
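hPK-M2, >95% pure; 0.1 mM ADP / 0.5 mM PEP final; imidazole pH7.2 buffer w/ 7 mM MgCl2, 50 mM KCl; 1 h RT; Kinase-Glo lum. Intermediate enzyme activity for dual inhibitor/activator qHTS.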
rTrxR1 inhibitor: rat TrxR1 inhibition; O89049; AID 588453; Potency, µM (titrated, usually from 114 µM), for inactives: at the highest dose activity change, negative = inhibition, hits mostly inhibitors; recombinant rTrxR1, NADPH fluorescence consumption, selenite substrate; hit rate 1% among 390,000; note: potency is the fitted concentration of half-maximal effect; nearly all actives have a fitted effect of over 65% in size
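Rat TrxR1 (90 nM in the dispensed reagent) was pre-reduced with 400 uM NADPH for 5 min at room temperature, then incubated with compound for 15 min. After 400 uM selenite was added, NADPH fluorescence (Ex 340/Em 450 nm) was followed for 8 min.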
PI4K2A inh: blocks human PI4K2A kinase activity; Q9BTU6; purified PI4K2A, ADP-Glo luminescence, 1 h; hits give low values; activity change, negative = inhibition, % at 76.9 µM; hit rate 0.13% among 420,000; in the data active = activity change below about -50%; inconclusive = mostly about -30% to -49%;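 note: -100% = wells without enzyme as full effect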
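Compounds are screened against recombinant PI4K2A using PI as substrate and ATP, the latter dispensed at 300 microM. Reactions run one hour at ambient temperature before ADP-Glo detection; full inhibition defined by wells lacking enzyme.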
GALK inhibitor: blocks human galactokinase activity; P51570; Purified GALK, Kinase-Glo residual ATP luminescence; Potency, µM (series often up to 57.5 µM), without a hit: at the top dose activity change, negative = inhibition, most hits filed as inhibitors; hit rate 0.007% among 270,000; AID 1868; note: potency is the fitted concentration of half-maximal effect
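GALK at 5 nM final was combined with compound, 35 uM ATP and 100 uM galactose in HEPES pH8.0 with MgCl2 and DTT. The reaction ran one hour at room temperature before luminescent ATP detection.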
TrxR1 substrate: rat thioredoxin reductase 1 substrate activity; O89049; purified TrxR1 substrate turnover, NADPH consumption readout; Potency, µM (highest dose often 114 µM), for the others: at the top dose activity change, negative = substrate turnover; hit rate 0.01% among 390,000; AID 588456; note: potency is the fitted concentration of half-maximal effect; nearly all actives have a fitted effect of over 50% in size
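Rat TrxR1, dispensed at 90 nM, was prereduced with 400 uM NADPH (final) for 5 min at ~22 deg C, then incubated with compound 15 min before 400 uM selenite. A first-read NADPH fluorescence drop versus no-compound background flagged substrates.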
* = called active by the depositor; i = inactive; ? = inconclusive; . = no result given; ! = a repeat was not active; [ ] = remark or other dose. This is a sample that favours compounds with a hit; in the whole collection about 1.2% have one here. Unless noted, calls come from the whole dose curve; as a rule, active = well fitted curve in the direction sought with a large enough effect; inconclusive = small, poorly fitted or top-dose-only effect, or another doubt; inactive = no such curve, though single readings can be large; an effect the other way counts as inactive or inconclusive. Unless noted, % is set by controls: 0 for no effect and ±100 for the full control effect.

SMILES	PKM2 act	rTrxR1 inhibitor	PI4K2A inh	GALK inhibitor	TrxR1 substrate
COc1cccc(CNC(=O)C2CCN(c3nnc(-n4c(C)ccc4C)s3)CC2)c1	.	-26%	5	.	-3%
Cc1ccc(S(=O)(=O)NC2OC(=O)C(Cl)=C2Cl)cc1 (stereo unspecified)	-1%	10µM*	-20	-1%	-2%
CCOC(=O)c1ccc(NC2SC(=O)N(Cc3cccc(C(=O)O)c3)C2=O)cc1 (stereo unspecified)	.	79µM*	-6	.	-5%
CN(C(=O)c1ccno1)c1nnc(-c2ccccn2)s1	-2%	20µM*	-7	5%	134%
O=C(COc1ccc(Cl)cc1Cl)Nc1ccccn1	-110%	26%	-75*	8%	7%
CCN(CC)C(=O)c1sc2c(c1C)c(=O)n(-c1ccccc1)c(=O)n2Cc1c(C)cc(C)cc1C	.	18%[57.1 µM]	2	.	7%[57.1 µM]
COc1ccccc1Cn1cc(C(=O)c2ccc(C)cc2)c(=O)c2cc(C)ccc21	.	21%	4	.	7%
Cc1ccsc1C(=O)Nc1ccc(OCc2ccccc2)cc1	-9%	34%	?	18%	10%
N#Cc1c(C(F)(F)F)cc(-c2cccs2)nc1SCc1ccccc1F	.	48%	3	.	52%
CCOc1ccc(-n2c(SCC(=O)Nc3ccc(S(=O)(=O)Nc4cc(C)nc(C)n4)cc3)nnc2-c2cccc(C)c2)cc1	.	.	0	.	.
CCOC(=O)c1c(NC(C)=O)sc2c1CCN(Cc1ccccc1)C2	-7%	6%[57.1 µM]	-4	.	-7%[57.1 µM]
O=C(NCc1ccco1)c1cc2ccc(O)cc2oc1=O	-73%	?	-76*	25%	i
COc1cccc(-n2nnnc2S(C)(=O)=O)c1	3%	3.2µM*	51	1%	5%
CCOC(=O)c1c(N2C(=O)C3C4C=CC(O4)C3C2=O)sc2c1CCCC2 (stereo unspecified)	?	13µM*	9	2%	-2%
CCCOc1ccc(C(=O)CCN2CCN(C(=O)OCC)CC2)cc1	7%	8.9µM*	23	0%	4%[57.1 µM]
Cc1c(NC(=O)OCCNC(=O)Nc2ccccc2)sc(=S)n1C	21%	-9%[57.1 µM]	-3	-4%	7%[57.1 µM]
CCOc1ccc(-n2c(=O)c3c4c(sc3n(CC(=O)NC(C)CC)c2=O)CCC4)cc1 (stereo unspecified)	.	7%	-3	.	1%
Cn1c(C(=O)Nc2ccc(OC(F)(F)F)cc2)cc2c(=O)n3ccccc3nc21	.	-5%	-9	.	-6%
Cn1c(=O)c([N+](=O)[O-])c(NCCCn2ccnc2)c2ccccc21	0%	14%[57.1 µM]	8	2%	4%[57.1 µM]
N#CC(C#N)=C1C=CC=CN1/C(=C\c1ccco1)C(=O)c1ccc(-c2ccccc2)cc1	13%	7.1µM*	26	-5%	2%
Nc1cc(N)cc(N)c1	.	40µM*	.	.	25µM*
Cc1ccc(C(=O)N/C(=C\c2ccc(-c3ccccc3[N+](=O)[O-])o2)C(=O)NCCN(C)C)cc1	1%[11.5 µM]	14µM*	-1	7%	1%
CNS(=O)(=O)c1cc2c3c(cccc3c1)C(=O)NC2=O	13µM*	15%[57.1 µM]	0	-1%	3%[57.1 µM]
CCOc1ccc(S(=O)(=O)c2cc3cccc(OCC)c3oc2=O)cc1	.	36%	6	.	4%
CC(C)Cc1ccc(C(C)CC2=CCC(CN(C)C)C2=O)cc1 (stereo unspecified)	.	45µM*	43	.	-1%
CN(C)CCCNC(=O)C1CCNCC1	2%	71µM*	4	-4%	-6%
O=C(/C=C/Sc1ccc(C(F)(F)F)cn1)c1ccccc1	5%	1.3µM*	-16	.	0%
CCN1CCN(Cc2c(O)ccc3c(C)cc(=O)oc23)CC1	.	?	-2	-4%	896%
Cc1ccc(NCc2ccc(O)c3ncccc23)cc1	9%	0.5µM*	-1	0%	3%
N#CC(C#N)=Cc1cc2ccccc2nc1N1CCCCC1	5%	18µM*	2	-5%	1%
